IL1B secr inh – qHTS for Inhibitors of Inflammasome Signaling: IL-1-beta AlphaLISA Primary Screen | 4.7% of 360,000 active | AID 743279, 2014 | THP-1 LPS/ATP IL-1B secretion, AlphaLISA, 16 h; stronger effect = lower value | activity change, % at 57.5 µM; in the data active = activity change below about -50%; inconclusive = mostly about -30% to -49%
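THP-1 cells pretreated 1 hr with compounds (up to 57.5 uM final), then stimulated with LPS (250 ng/mL final) plus ATP (1.25 mM final); secreted IL-1B measured by AlphaLISA after 16 hr, decreased signal indicating inhibition.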
DT40 TDP1 no CPT – qHTS for Inhibitors of human tyrosyl-DNA phosphodiesterase 1 (TDP1): qHTS in cells in absence of CPT | Potency, µM (highest dose often 46.2 µM), inactives show top-dose activity change, negative = growth inhibition, hits mostly inhibitors | AID 686978, 2013 | DT40 Tdp1-/- hTDP1 cells, no CPT, ATP luminescence, 48 h | 15% of 420,000 active; note: potency is the fitted concentration of half-maximal effect; nearly all actives have a fitted effect of over 55% in size
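Camptothecin absent (DMSO only). Human TDP1-complemented DT40 knockout cells, 400 cells/well, 37 °C for minimum 48 hr; ATP measured via CellTiter-Glo, 30 min dark incubation, luminescence.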
TDP1 inh – qHTS Assay for Inhibitors of Tyrosyl-DNA Phosphodiesterase (TDP1) | AID 485290, 2010 | Potency, µM (top dose mostly 130 µM), for the others: at the highest dose activity change, negative = inhibition, usual class: inhibitors | Tyrosyl-DNA phosphodiesterase 1 (Homo sapiens), Q9NUW8 | 0.28% of 350,000 active | recombinant TDP1, AlphaScreen DNA substrate cleavage; note: potency is the fitted concentration of half-maximal effect; nearly all actives have a fitted effect of over 40% in size
Target sequence (Q9NUW8 whole entry, looked up): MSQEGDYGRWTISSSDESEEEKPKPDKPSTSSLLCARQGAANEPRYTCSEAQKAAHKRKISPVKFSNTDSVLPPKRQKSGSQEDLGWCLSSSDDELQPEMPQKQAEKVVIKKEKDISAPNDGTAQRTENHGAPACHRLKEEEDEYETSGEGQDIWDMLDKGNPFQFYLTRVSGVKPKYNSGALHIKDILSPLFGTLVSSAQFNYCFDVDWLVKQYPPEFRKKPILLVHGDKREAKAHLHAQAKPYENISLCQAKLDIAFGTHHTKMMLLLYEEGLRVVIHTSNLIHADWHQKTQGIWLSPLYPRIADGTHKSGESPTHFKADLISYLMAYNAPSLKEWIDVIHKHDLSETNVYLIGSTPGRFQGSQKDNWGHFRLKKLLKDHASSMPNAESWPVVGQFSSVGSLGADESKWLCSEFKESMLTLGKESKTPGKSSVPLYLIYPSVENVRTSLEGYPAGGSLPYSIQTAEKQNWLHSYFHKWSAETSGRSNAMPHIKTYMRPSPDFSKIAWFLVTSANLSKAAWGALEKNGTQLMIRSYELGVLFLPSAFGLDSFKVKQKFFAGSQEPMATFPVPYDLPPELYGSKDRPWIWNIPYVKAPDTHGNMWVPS
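AlphaScreen read-out: signal falls as enzyme removes the 3' tyrosine-FITC from a 5'-biotinylated DNA oligo (15 nM, 5 min, RT). Enzyme was E. coli-made recombinant Tdp1 at 1 nM, exposed to compound for 15 min beforehand; beads 10 ug/ml, 10 min.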
ELG1 repair inh – qHTS screen for small molecules that inhibit ELG1-dependent DNA repair in human embryonic kidney (HEK293T) cells expressing luciferase-tagged ELG1; HEK293T ELG1-luciferase reporter, luminescence, 16 h; DNA damage induced by 5-fluorouridine; Potency, µM (series often up to 46.1 µM), for inactives: at the highest dose activity change, negative = inhibition, usual class: inhibitors; 2.3% of 330,000 active; note: potency is the fitted concentration of half-maximal effect; nearly all actives have a fitted effect of over 55% in size
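Cells (2,000 per well) received 5-fluorouridine plus test compound or DMSO and were incubated 16 hr at 37 °C, 5% CO2. Luciferase activity was read by luminescence 30 min after ONE-Glo addition; signal suppression marked inhibition of damage-induced ELG1 function.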
TDP1 cell CPT – qHTS for Inhibitors of human tyrosyl-DNA phosphodiesterase 1 (TDP1): qHTS in cells in presence of CPT | chicken DT40 Tdp1-/-;hTDP1 cells + 20 nM CPT, ATP luminescence, 48 h | Potency, µM (highest dose often 46.2 µM), without a hit: at the highest dose activity change, negative = growth inhibition, actives largely listed as inhibitors | 12% of 420,000 active | AID 686979, 2013; note: potency is the fitted concentration of half-maximal effect; nearly all actives have a fitted effect of over 55% in size
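Cell growth measured by CellTiter-Glo luminescence after a minimum 48 h, 37 C compound exposure with 20 nM CPT in Tdp1-knockout DT40 cells stably expressing hTDP1, seeded 400/well; qHTS titration format.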
Giardia killer – Small Molecules that selectively kill Giardia lamblia: qHTS; Giardia lamblia trophozoite viability; AID 540267, 2011; 0.15% of 340,000 active; activity change, % at 7.66 µM, hits read low; in the data active = activity change below about -80%; inconclusive = between about -30% and that limit;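 note: parasites exposed to compound for two days anaerobically before the ATP read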
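Each well holds 100 Giardia trophozoites and compound. After two days (48 hrs) at 37 deg C in anaerobic conditions, ATP is quantified by luminescence.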
The depositor's hits bear a star; i = inactive; ? = inconclusive; · = no result shown; [ ] = another dose, or the depositor's remark. Sampled rows, rich in hits. Any-hit rate of the full collection: about 19%. Unless noted, calls come from the whole dose curve; as a rule, active = well fitted curve in the direction sought with a large enough effect; inconclusive = small, poorly fitted or top-dose-only effect, or another doubt; inactive = no such curve, though single readings can be large; an effect the other way counts as inactive or inconclusive. % is set by controls: 0 for no effect and ±100 for the full control effect.

SMILES | IL1B secr inh | DT40 TDP1 no CPT | TDP1 inh | ELG1 repair inh | TDP1 cell CPT | Giardia killer
CCC(=O)N1CCc2cc(Br)cc(S(=O)(=O)N3CCC(C(=O)Nc4ccc(OC)cc4)CC3)c21 | · | ? | 3% | · | ? | ·
CC(C)(C)c1csc(N/N=C/c2cccnc2)n1 | -99* | 1% | 10% | ? | 21% | -3
Cc1noc(C)c1COc1ccc(C(=O)NNC(=O)c2ccccc2O)cc1 | 88 | 16µM* | 4%[0.505 µM] | -8% | ? | 5
Cc1ccc(S(=O)(=O)CCc2nnc(N)s2)cc1 | -4 | -19% | -4% | 0% | -5% | -29
COc1cccc(CN(C(=O)Cc2c[nH]c3ccccc23)C(C(=O)NC2CCCCC2)c2cccs2)c1 (stereo not given) | -12 | -1% | -5% | 18µM* | -6% | 12
COc1ccc(CCNC(=O)C2CCCN(c3ncnc4c3nc3n4CCCCC3)C2)c(OC)c1 (stereo not given) | -19 | ? | 6% | ? | ? | -1
COc1ccc(C2=Nn3c(nnc3C(F)(F)F)SC2)cc1 | 18 | ? | · | -1% | -26% | -21
COc1ccc(CCC(=O)Nc2ccc(OC)c(S(=O)(=O)N3CCCCC3)c2)cc1OC | 0 | ? | -1% | ? | 21µM* | 8
O=C(CN1C(=O)c2cccc3cccc1c23)Nc1ccccc1Br | · | -12% | 1% | · | -11% | ·
COc1ccc(-c2cc(C(=O)N3CCCCC3)c3ccccc3n2)cc1 | -26 | ? | -13% | ? | 16µM* | -6
CN(C(=O)COC(=O)c1cc(S(=O)(=O)N2CCOCC2)ccc1Cl)C1CCS(=O)(=O)C1 (stereo not given) | 4 | -12% | -12% | -1% | 19% | 5
Cc1nn(C)c(C)c1NC(=O)CCCSc1nc(-c2ccco2)cc(C(F)(F)F)n1 | ? | ? | 5% | 26µM* | ? | -7
COc1ccccc1CCNC(=O)C(=O)NCC(c1ccco1)S(=O)(=O)c1cccs1 (stereo not given) | · | ? | 3% | · | 21µM* | ·
Cn1c(-c2ccc(F)cc2)cnc1NCc1cc2c(cc1[N+](=O)[O-])OCO2 | -64* | 23µM* | -3% | ? | ? | -6
CCC(C)(C)C1CCc2[nH]nc(C(=O)NC(C)C)c2C1 (stereo not given) | -18 | 21µM* | -1% | -14% | ? | 6
CC1CCN(Cc2ccc(-c3nnn(CC(=O)Nc4ccccc4Cl)n3)cc2)CC1 | 10 | 21µM* | -2% | ? | 16µM* | -1
CC1CCCN(C(=O)COc2ccc(-c3ccccc3)cc2)C1 (stereo not given) | ? | 15µM* | 0% | -4% | ? | 12
COc1ccc2c(n1)Sc1nc3ccccc3nc1N2 | 16 | ? | 3% | ? | ? | 4
Cc1ccc(C)c(NC(=S)N2CCCCCC2)c1 | 25 | 16µM* | -3% | -2% | 21µM* | -16
O=C(N/N=C/c1cn(-c2ccccc2)nc1-c1cccs1)c1ccc(Cl)cc1 | -29 | ? | 4% | ? | ? | 35
O=C(Nc1nc2cc3c(cc2s1)OCO3)C1CC1 | 3 | 3.7µM* | · | 14% | 4.1µM* | 15
CSc1ncc(CN2CCc3c([nH]c4ccccc34)C2C(C)(C)C)cn1 (stereo not given) | 6 | 23µM* | 4% | -17% | ? | 2
COc1cccc(NC(=O)CSc2nnc(-c3cccc(OC(C)C)c3)n2N)c1 | -25 | ? | 7% | ? | ? | -5
Cc1ccccc1Nc1c(C)c(C)nc2ncnn12 | 3 | 21µM* | · | ? | 16µM* | 5
CCOC(=O)c1c(NC(=O)CSc2nnnn2C)sc(C)c1-c1ccc(C)cc1 | ? | 16µM* | 6% | 11% | ? | -4
COc1ccc(CN(Cc2ccccc2)C(C)=O)cc1COc1ccc(NC(C)=O)cc1 | · | 11µM* | 0% | · | ? | -13

Bioassay records (PubChem BioAssay)
